A short description of assay [1]: cAMP Responsive Elements (CRE) small molecule antagonists, cell-based qHTS assay: qHTS cell viability counter screen (AID 2060913). Also: nearly all actives have a fitted effect of over 40% in size. The gist of the method:
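Cytotoxicity read in the same wells as the CRE-bla HEK293T antagonist assay: after 3 h compound with 0.25 uM NKH477 final and 2 h beta-lactamase substrate, CellTiter-Glo luminescence measured.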
In general terms: Quantitative high-throughput screening tests each substance at several concentrations.

Assay [2] in a line: cAMP Responsive Elements (CRE) small molecule agonists, cell-based qHTS assay: qHTS cell viability counter screen (AID 2060914). Also: nearly all actives have a fitted effect of over 50% in size. The gist of the method:
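Cytotoxicity was measured as ATP luminescence (CellTiter-Glo, 30 min at room temperature) in the same wells as the CRE-bla FRET read-out. HEK293T CRE-bla cells had 3 h compound exposure at 37C/5% CO2.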

Drawing on PubChem BioAssay (Tox21), this text covers Potency for 56 molecules.

Molecules are shown by their SMILES. Results filed as inconclusive are left out. Where a call stands in place of a potency, no number is given. Calls of active or inactive are those of the source. Calls follow the shape of the dose curve; as a rule, active = well fitted cell-killing curve with a large enough effect in the repeat runs; inconclusive = weak or mixed curves, or effect the other way; inactive = flat fitted curve, though single readings scatter.
Potency is read from the fitted curve at half-maximal effect.

Turning to `CSCCC=O`, the Potency result in assay [1] and in assay [2] was “inactive” throughout.
With `C1COCO1`, the Potency result in assay [1] and in assay [2] was “inactive” each time.
For `C1=CCCC1`, the Potency result in assay [1] and in assay [2] was “inactive” in each case.
Take `CCCc1cc(C(N)=S)ccn1`: the Potency result in assay [1] and in assay [2] was “inactive” each time.
As for `N=C(N)c1ccc(OCCCCCOc2ccc(C(=N)N)cc2)cc1`, the Potency result in assay [1] and in assay [2] was “inactive” throughout.
For `O=Cc1ccc(CO)o1`, the Potency result in assay [1] and in assay [2] was “inactive” in each case.
Consider `O=C(O)c1ccc(-n2nc(-c3ccccc3O)nc2-c2ccccc2O)cc1`, for which the Potency entry in assay [1] and in assay [2] was “inactive” in each case.
Regarding `Cc1ccc(C)c(O)c1`, the Potency entry in assay [1] and in assay [2] was “inactive” in each case.
In the case of `C=Cc1ccc(O)c(OC)c1`, the Potency result in assay [1] and in assay [2] was “inactive” in each case.
`Cn1c(=O)c2c(ncn2CC2OCCO2)n(C)c1=O`: the Potency entry in assay [1] and in assay [2] was “inactive” in each case.
On to `CC(C)=CCOc1ccc(/C=C/C(=O)c2ccc(OCC=C(C)C)cc2OCC(=O)O)cc1`, for which the Potency entry in assay [1] and in assay [2] was “inactive” throughout.
Consider `CC/C=C\CCOC(=O)C(C)C`, for which the Potency entry in assay [1] and in assay [2] was “inactive” in each case.
Turning to `CC(=O)OC(C)(C)C`, the Potency entry in assay [1] and in assay [2] was “inactive” throughout.
Turning to `CC1=C2[C@H](/C=C(\C)C(=O)O)CC[C@@H](C)[C@H]2CC1`, the Potency entry in assay [1] and in assay [2] was “inactive” each time.
For `CCCCOC(=O)CCCCCCCCC(=O)OCCCC`, the Potency entry in assay [1] and in assay [2] was “inactive” each time.
As to `CCOC(=O)[C@H](CCc1ccccc1)N[C@H]1CS[C@H](c2cccs2)CN(CC(=O)O)C1=O`, the Potency entry in assay [1] and in assay [2] was “inactive” throughout.
For `CC1(C)O[C@@H]2C[C@H]3[C@@H]4CCC5=CC(=O)C=C[C@]5(C)[C@H]4[C@@H](O)C[C@]3(C)[C@]2(C(=O)CO)O1`, the Potency entry in assay [1] and in assay [2] was “inactive” in each case.
With `c1cc(N(CC2CO2)CC2CO2)ccc1OCC1CO1` (configuration not stated), the Potency result in assay [1] and in assay [2] was “inactive” in each case.
With `CC1=CC(=O)CC(C)(C)C1=O`, the Potency entry in assay [1] and in assay [2] was “inactive” throughout.
In the case of `CC(C)Cc1ccc(CC(=O)O)cc1`, the Potency entry in assay [1] and in assay [2] was “inactive” each time.
With `C=C1CC[C@H]2C[C@@H]1C2(C)C`, the Potency entry in assay [1] and in assay [2] was “inactive” in each case.
For `CC1CCCO1` (configuration not stated), the Potency result in assay [1] and in assay [2] was “inactive” throughout.
Turning to `O=[N+]([O-])c1ccc2nc[nH]c2c1`, the Potency entry in assay [1] and in assay [2] was “inactive” in each case.
Regarding `C=CCON/C(CCC)=C1\C(=O)CC(C)(C)C(C(=O)OC)=C1O`, the Potency entry in assay [1] and in assay [2] was “inactive” each time.
`CCCCOC(=O)c1ccccc1`: the Potency entry in assay [1] and in assay [2] was “inactive” in each case.
In the case of `C=COCCOCCOC=C`, the Potency entry in assay [1] and in assay [2] was “inactive” in each case.
Regarding `C=CCCCCCCCCC(=O)OCC`, the Potency result in assay [1] and in assay [2] was “inactive” in each case.
As to `CC(CCO)CCCC(C)(C)O` (configuration not stated), the Potency result in assay [1] and in assay [2] was “inactive” in each case.
For `CCCCCC(=O)O[C@]1(C(C)=O)CC[C@H]2[C@@H]3CCC4=CC(=O)CC[C@]4(C)[C@H]3CC[C@@]21C`, the Potency entry in assay [1] and in assay [2] was “inactive” each time.
With `CNC(=O)c1c(I)c(NC(C)=O)c(I)c(C(=O)O)c1I`, the Potency entry in assay [1] and in assay [2] was “inactive” throughout.
As to `CCCC(C)C=O` (configuration not stated), the Potency result in assay [1] and in assay [2] was “inactive” in each case.
As for `CO[Si](CCCNCCC[Si](OC)(OC)OC)(OC)OC`, the Potency result in assay [1] and in assay [2] was “inactive” in each case.
`CCCCCCCCCCCCCCCCCCO`: the Potency entry in assay [1] and in assay [2] was “inactive” throughout.
For `Cc1cc(O)c(C(C)(C)C)cc1Sc1cc(C(C)(C)C)c(O)cc1C`, the Potency in assay [1] was 21.6 µM (active); in assay [2], 38.5 µM (active).
On the same counts, the results for `C/C=C/C=C/CCCCCCCO` are “inactive” and “inactive”.
Taken in the same sequence, the figures for `Cc1cc(O)c(Cl)cc1C` were “inactive” and “inactive”.
In the case of `CCCCCCCCCCCSCC(=O)O`, the Potency entry in assay [1] and in assay [2] was “inactive” in each case.
Turning to `CC/C=C/CCO`, the Potency result in assay [1] and in assay [2] was “inactive” throughout.
Turning to `COc1cccc2sc(N)nc12`, the Potency entry in assay [1] and in assay [2] was “inactive” throughout.
Take `C=C(C)C(N)=O`: the Potency result in assay [1] and in assay [2] was “inactive” in each case.
In the case of `COc1nc(C)nc(Cl)c1NC1=NCCN1`, the Potency result in assay [1] and in assay [2] was “inactive” in each case.
As for `Cc1ccc(C(=O)c2ccccc2)cc1`, the Potency result in assay [1] and in assay [2] was “inactive” in each case.
Regarding `N#C/C(=C1/SC[C@@H](c2ccc(Cl)cc2Cl)S1)n1ccnc1`, the Potency result in assay [1] and in assay [2] was “inactive” throughout.
`C=CC(C)(CCC=C(C)C)OC(=O)C(C)C` (configuration not stated): the Potency result in assay [1] and in assay [2] was “inactive” throughout.
As to `CNC1CCCN(c2c(F)cc3c(=O)c(C(=O)O)cn(C4CC4)c3c2OC)C1` (configuration not stated), the Potency result in assay [1] and in assay [2] was “inactive” in each case.
In the case of `OC1OCCOC1O` (configuration not stated), the Potency result in assay [1] and in assay [2] was “inactive” throughout.
Consider `Brc1cc(-c2ccc(Br)c(Br)c2Br)cc(Br)c1Br`, for which the Potency result in assay [1] and in assay [2] was “inactive” each time.
Turning to `CC(C)c1cccc(O)c1`, the Potency entry in assay [1] and in assay [2] was “inactive” throughout.
Regarding `CC(C)C(C)(C)C(C)(C)C(C)(C)S`, the Potency entry in assay [1] and in assay [2] was “inactive” in each case.
As for `O=C(/C=C/c1ccccc1)NCCO`, the Potency entry in assay [1] and in assay [2] was “inactive” each time.
As to `CC(=O)OCC(=O)NCCCOc1cccc(CN2CCCCC2)c1`, the Potency entry in assay [1] and in assay [2] was “inactive” each time.
Turning to `CCOC(=O)c1ccc(OCCN2C[C@H](O)[C@@H](O)[C@H](O)[C@H]2CO)cc1`, the Potency result in assay [1] and in assay [2] was “inactive” throughout.
`O=C(O)C1CCC1`: the Potency result in assay [1] and in assay [2] was “inactive” each time.
For the molecule `CCc1c(C)[nH]c2c1C(=O)C(CN1CCOCC1)CC2` (configuration not stated), the Potency result in assay [1] and in assay [2] was “inactive” in each case.
For `CCN(CC)C(C)=O`, the Potency entry in assay [1] and in assay [2] was “inactive” throughout.
As for `CNC(=O)CN(CCN(CCN(CC(=O)[O-])CC(=O)NC)CC(=O)[O-])CC(=O)[O-].O.[Gd+3]`, the Potency result in assay [1] and in assay [2] was “inactive” in each case.
